Bioassay records deposited in PubChem BioAssay by National Center for Advancing Translational Sciences (NCATS).
VP16 counter – VP16 counterscreen qHTS for inhibitors of ROR gamma transcriptional activity. 310,000 compounds, 3.5% hits. Potency, µM (series often up to 53.6 µM), inactives show at the top dose activity, negative = inhibition, hits mostly inhibitors. AID 2546, 2010. Drosophila S2 Gal4-VP16 UAS-luciferase, luminescence, 20 h;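 also: Gal4-VP16 expression switched on by copper sulfate through the metallothionein promoter; potency is read from the fitted curve at half-maximal effect; nearly all actives have a fitted effect of over 50% in size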
TDP1 cell noCPT – qHTS for Inhibitors of human tyrosyl-DNA phosphodiesterase 1 (TDP1): qHTS in cells in absence of CPT; DT40 Tdp1-/- hTDP1 cells, no CPT, ATP luminescence, 48 h; Potency, µM (highest dose often 46.2 µM), for inactives: at the highest dose activity change, negative = growth inhibition, usual class: inhibitors; 420,000 compounds, 15% hits; AID 686978, 2013; also: potency is read from the fitted curve at half-maximal effect; nearly all actives have a fitted effect of over 55% in size
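Compound effects on proliferation are scored in DT40 Tdp1-/-;hTDP1 cells in the absence of CPT. ATP levels (CellTiter-Glo luminescence) are recorded after a ≥48 hr, 37 °C incubation.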
TDP1 cell CPT – qHTS for Inhibitors of human tyrosyl-DNA phosphodiesterase 1 (TDP1): qHTS in cells in presence of CPT; chicken DT40 Tdp1-/-;hTDP1 cells + 20 nM CPT, ATP luminescence, 48 h; 420,000 compounds, 12% hits; AID 686979, 2013; Potency, µM (titrated, usually from 46.2 µM), without a hit: at the highest dose activity change, negative = growth inhibition, most hits filed as inhibitors; also: potency is read from the fitted curve at half-maximal effect; nearly all actives have a fitted effect of over 55% in size
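Chicken DT40 Tdp1-/- cells stably complemented with human TDP1 were seeded at 400 cells/well in medium containing 20 nM camptothecin, exposed to pin-transferred compounds, and grown at 37 °C for at least 48 hr. Viability was read as ATP luminescence.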
RORg inh – qHTS for inhibitors of ROR gamma transcriptional activity | Nuclear receptor ROR-gamma (Mus musculus), P51450 | Drosophila S2 Gal4-RORgamma UAS-luciferase reporter, 20 h | Potency, µM (series often up to 53.6 µM), for the others: at the highest dose activity change, negative = inhibition, most hits filed as inhibitors | 310,000 compounds, 5.4% hits | AID 2551, 2010; also: potency is read from the fitted curve at half-maximal effect; nearly all actives have a fitted effect of over 60% in size
Target sequence (P51450 whole entry, looked up, the tested form may be a part): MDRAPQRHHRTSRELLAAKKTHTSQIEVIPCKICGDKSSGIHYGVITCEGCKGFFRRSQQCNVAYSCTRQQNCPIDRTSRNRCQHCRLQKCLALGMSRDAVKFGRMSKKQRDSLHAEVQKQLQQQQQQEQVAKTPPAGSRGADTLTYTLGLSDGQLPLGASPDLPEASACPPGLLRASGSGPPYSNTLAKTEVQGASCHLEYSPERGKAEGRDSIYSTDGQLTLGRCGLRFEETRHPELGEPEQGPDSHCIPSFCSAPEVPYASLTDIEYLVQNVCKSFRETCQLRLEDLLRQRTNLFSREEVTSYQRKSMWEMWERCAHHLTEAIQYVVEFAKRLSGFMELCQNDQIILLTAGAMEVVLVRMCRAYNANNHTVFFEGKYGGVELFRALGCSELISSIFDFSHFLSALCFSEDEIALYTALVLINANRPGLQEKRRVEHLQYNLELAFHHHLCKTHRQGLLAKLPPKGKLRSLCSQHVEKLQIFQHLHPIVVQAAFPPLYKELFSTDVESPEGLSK
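Stable Schneider cell line, Gal4 DNA-binding domain fused to ROR gamma, UAS-luciferase. Cmpd 1 hr RT → CuSO4 700 uM final → 20 hr RT → luciferase reagent 10 min → luminescence.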
IL-1B inflam inh – qHTS for Inhibitors of Inflammasome Signaling: IL-1-beta AlphaLISA Primary Screen; THP-1 LPS/ATP IL-1B secretion, AlphaLISA, 16 h; hits give low values; activity change, % at 57.5 µM; 360,000 compounds, 4.7% hits; in the data active = activity change below about -50%; inconclusive = mostly about -30% to -49%
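Secreted IL-1B measured by AlphaLISA bead assay after 16 h compound exposure of THP-1 cells; compounds (final up to 57.5 uM) added 1 h before LPS (250 ng/mL) and ATP (1.25 mM) stimulation; lower signal means less secretion.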
LDHA inh – qHTS assay for inhibitors of human lactate dehydrogenase; 480,000 compounds, 0.15% hits; activity change, % (values are at about 110 or 230 µM); purified LDHA, NADH/diaphorase-resazurin fluorescence; hits give low values; in the data active = activity change below about -30%; inconclusive = mostly about -25% to -30%;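 also: plate controls were DMSO wells for no effect and wells without enzyme for full effect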
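Remaining NADH was detected by diaphorase (0.133 mg/mL) converting 37 µM resazurin to fluorescent resorufin, read at 0 and 20 minutes. The preceding 5-minute room-temperature reaction used 2 nM LDHA, 0.2 mM sodium pyruvate and 0.06 mM NADH at pH 7.4.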
* = called active by the depositor; u = inconclusive; x = not tested or not shown. This is a sample that favours compounds with a hit; in the whole collection about 18% have one here. Unless noted, calls follow the shape of the dose curve; as a rule, active = well fitted curve in the direction sought with a large enough effect; inconclusive = small, poorly fitted or top-dose-only effect, or another doubt; inactive = no such curve, though single readings can be large; an effect the other way counts as inactive or inconclusive. Unless noted, % is scaled to controls: 0 for no effect and ±100 for the full control effect.

SMILES	VP16 counter	TDP1 cell noCPT	TDP1 cell CPT	RORg inh	IL-1B inflam inh	LDHA inh
CCOc1ccccc1NC(=O)c1nnn(-c2cccc(C(F)(F)F)c2)c1N	x	x	x	x	x	2
O=C(N/N=C/c1ccc(Cl)cc1)Nc1ccccc1	-18%	8.2µM*	u	21%	-16	-2
CCc1nnc(NC(=O)Cc2coc3ccc(C(C)C)cc23)s1	x	x	x	x	x	10
CNS(=O)(=O)c1cc(NS(=O)(=O)c2cccc(Br)c2)ccc1C	x	x	x	x	x	-1
Cc1ccc(-n2ncc3c(NNC(=O)c4ccco4)ncnc32)c(C)c1	u	-11%	0%	11µM*	1	-1
CCOC(=O)C1=C(C)N(C[C@@H]2CC[C@@H](Cc3ccc(-c4ccccc4)cc3)O2)C(=O)NC1c1ccc(Cl)cc1 (some centres not stated)	x	21µM*	u	x	-52*	1
CCOc1cc(C)c(Cl)cc1S(=O)(=O)NCCO	x	x	x	x	x	12
O=C(Nc1cccc(NC(=O)c2cccs2)c1)c1ccc(F)cc1	7%	u	u	41%	-61*	-3
COc1cc(C(=O)NCC(c2ccc3c(c2)OCO3)N2CCOCC2)cc(OC)c1OC (configuration not stated)	x	u	12µM*	x	x	-7
O=C(NCc1ccccc1)c1nc(Cc2c[nH]c3ccccc23)no1	x	x	x	x	x	1
O=C(c1ccccc1)c1ccc(Cn2cc(-c3ccccc3)nn2)cc1	10µM*	7.3µM*	7.3µM*	u	55	1
Cc1ccc2sc(N(CCCN(C)C)C(=O)c3ccc(S(=O)(=O)N(C)C)cc3)nc2c1C	-17%	-14%	-23%	-27%	-15	-2
Cc1ccc(Cl)cc1N1CCN(C(=O)CCn2c(=O)c3cccn3c3cccnc32)CC1	x	6.5µM*	9.2µM*	x	x	-13
COc1cc(C(=O)Nc2ccc(N3CCN(C(=O)c4ccc(C)cc4)CC3)cc2)cc(OC)c1OC	3%	15µM*	21µM*	1%	-26	-1
CCc1ccccc1NC(=O)c1cc(S(=O)(=O)N2CCCc3ccccc32)ccc1F	x	18µM*	16µM*	x	x	0
Cc1cc(Cl)ccc1NC(=O)CN1c2ccc(S(N)(=O)=O)cc2CC1C (configuration not stated)	x	x	x	x	x	-8
CN1OC[C@@H]2CN(C(=O)c3ccco3)[C@H](c3ccc(-c4ccc(C#N)cc4)cc3)C[C@@H]21	x	u	u	x	-13	-17
C/C(=N/NC(=O)c1ccc(C)cc1)C(C)(C)C	x	x	x	x	x	0
CCOc1ccc(N(CC)S(=O)(=O)N2CCCC(C(=O)NCc3ccccc3Cl)C2)cc1 (configuration not stated)	x	21µM*	21µM*	x	x	-6
CC[C@]12c3[nH]c4ccccc4c3CCN1C(=O)C(CC(=O)NCCC1=CCCCC1)C[C@@H]2C(=O)N1CCN(C(=O)C2CC2)CC1 (some centres not stated)	x	16µM*	18µM*	x	-9	-5
Cc1nc(N2CCCC2)ncc1-c1cc(=O)[nH]c(N2CCc3ccccc3C2)n1	x	x	x	x	x	-3
CC(=O)Nc1ccc(-c2csc(NC(=O)C3CCN(S(=O)(=O)c4cccs4)CC3)n2)cc1	-14%	8.2µM*	16µM*	-9%	20	1
Clc1ccc2nc(-c3cccs3)c(Nc3ccc4c(c3)OCCO4)n2c1	x	-25%	u	x	x	-6
COc1ccccc1CNC(=O)c1ccc2c(c1)CCN2S(=O)(=O)c1ccccc1	x	8.2µM*	u	x	x	-1
CCc1c(C)nc2ccc(Br)cc2c1SCCC#N	-9%	u	u	14%	-183*	-4
SMILES	VP16 counter	TDP1 cell noCPT	TDP1 cell CPT	RORg inh	IL-1B inflam inh	LDHA inh
CC(=O)c1ccccc1OCCOc1ncnc2sccc12	-23%	-15%	8%	17%	34	-5
Oc1ccc(N=Nc2n[nH]c(-c3ccc(Br)cc3)n2)cc1	-10%	u	u	-29%	u	-8
COc1cc(OC)c(N(C)S(=O)(=O)c2cccc(C(=O)NC3=NCCS3)c2)cc1Cl	u	u	23µM*	10µM*	-17	-2
C/C(=N\NC(=O)c1ccc(O)cc1)c1ccc(N2CCOCC2)cc1	u	-1%	1%	1.8µM*	8	-6
Cc1sc2ncn(CC(=O)N3CCN(c4ccc(F)cc4)CC3)c(=O)c2c1S(=O)(=O)N1CCCCC1	x	16µM*	16µM*	x	x	-3
COc1ccc(CCCNC(=O)C2Cc3c(-c4cccc(NC(C)=O)c4)ccnc3O2)cc1 (configuration not stated)	x	3.7µM*	5.8µM*	x	31	1
CCN(CC)CCNC(=O)C(=O)Nc1cccc(N2CCCS2(=O)=O)c1	x	x	x	x	x	11
CCOCCCNCc1ccc(C(=O)O)cc1	x	x	x	x	x	4
O=C(CSc1c2c(nc3cc(Cl)ccc13)CCCC2)Nc1nc2ccccc2s1	x	x	x	x	x	2
Cc1sc(-n2cccc2)c(C(C)NC(=O)Nc2cccc(C(F)(F)F)c2)c1C (configuration not stated)	x	21µM*	u	x	x	1
COc1ccc(CNC(=O)CCc2c(C)c3cc4c(C)c(C)oc4cc3oc2=O)cc1	x	u	u	x	x	-4
